In the library only some 15% were active in any assay of this set; here they are far more common.
Pf growth 96h: P. falciparum growth inhibition at 96 hour, primary screen for plastid delayed-death inhibitors. AID 504834. 6.9% of 320,000 active. Potency, µM (highest dose often 28.7 µM), for the others: at the top dose activity change, negative = inhibition, usual class: inhibitors. P. falciparum luciferase reporter growth, 96 h; note: potency is the fitted concentration of half-maximal effect; % is set by controls: 0 for no effect and ±100 for the full control effect
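Two parasite generations (96 h, 37 C, 5% CO2) of compound exposure in infected erythrocytes (0.05% parasitemia, 2% hematocrit). Luciferase-reporter P. falciparum; decreased luminescence indicates inhibited growth, aimed at apicoplast-acting delayed death.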
Pf growth 48h: P. falciparum growth inhibition at 48 hours (one generation) | P. falciparum luciferase growth in erythrocytes, 48 h | Potency, µM (titrated, usually from 28.7 µM), for inactives: at the top dose activity change, negative = inhibition, most hits filed as inhibitors | 5.9% of 310,000 active | AID 504832; note: potency is the fitted concentration of half-maximal effect; % is set by controls: 0 for no effect and ±100 for the full control effect
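Erythrocytes infected with P. falciparum carrying an integrated firefly luciferase reporter (2% hematocrit, 0.1% parasitemia final) were exposed to compounds in RPMI 1640 with 0.5% Albumax at 37 C, 5% CO2. Growth inhibition was scored as reduced luminescence.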
HCV inhibitor: blocks hepatitis C virus; Huh7.5.1 HCVcc-Cre infection, luciferase reporter, 44 h; Potency, µM (series often up to 41.8 µM), inactives show at the highest dose activity change, negative = inhibition, actives largely listed as inhibitors; 3.4% of 340,000 active; note: potency is the fitted concentration of half-maximal effect; % is set by controls: 0 for no effect and ±100 for the full control effect
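Infectious HCV cell culture screen: compound-treated cells (1,000/well, pre-plated 4 h) are infected with HCVcc-Cre at roughly 0.5 moi and grown 44 h. Infection is quantified by luciferase signal after 15 min substrate incubation at room temperature.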
Sm TGR block: inhibitors of Schistosoma mansoni thioredoxin glutathione reductase; Q962Y6; purified TGR, DTNB reduction, TNB absorbance 405 nm; Potency, µM (highest dose often 114 µM), for inactives: at the top dose activity change, negative = inhibition, hits mostly inhibitors; 3% of 360,000 active; note: potency is the fitted concentration of half-maximal effect; % is set by controls: 0 for no effect and ±100 for the full control effect; nearly all actives have a fitted effect of over 60% in size
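TGR 20 nM + NADPH 100 uM (dispensed conc.), cpd preinc 15 min RT; start with NADPH (500 uM addition) then DTNB (15 mM addition). Kinetic TNB absorbance, 405 nm filter. Four-parameter Hill fit across titration.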
HCMV inh: blocks human cytomegalovirus replication. HFF cells, HCMV-luciferase reporter, 72 h; stronger effect = lower value. activity change, negative = inhibition, % at 57.5 µM. 4.5% of 410,000 active; in the data active = activity change below about -60%; inconclusive = no clear call, values can overlap the other calls; inactive = above about -39%; note: % is set by controls: 0 for no effect and ±100 for the full control effect
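Inhibition of viral replication was scored as loss of reporter luminescence in HFFs infected with HCMV-luciferase (MOI 1 PFU/cell) for 72 h; compounds tested at 2 doses, normalized to buffer and Salinomycin controls.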
SARS PLP yeast: inhibitors of SARS-CoV papain-like protease in yeast; AID 485353; 0.19% of 330,000 active; Potency, µM (series often up to 32.9 µM), inactives show top-dose activity, positive = growth rescue, actives largely listed as activators; S. cerevisiae expressing SARS-CoV PLpro, growth rescue; calls by dose curve; note: potency is the fitted concentration of half-maximal effect; 0% is about no effect; nearly all actives have a fitted effect of over 55% in size
* hit, by the source's call. Unless noted, calls come from the whole dose curve; as a rule, active = well fitted curve in the direction sought with a large enough effect; inconclusive = small, poorly fitted or top-dose-only effect, or another doubt; inactive = no such curve, though single readings can be large; an effect the other way counts as inactive or inconclusive.

`COc1ccc(-c2nnc(SCc3csc(N)n3)n2C)cc1` gave Pf growth 96h inconclusive, Pf growth 48h inconclusive, HCV inhibitor -3%, Sm TGR block -3%, HCMV inh -7 and SARS PLP yeast -2%.
Cc1oc(-c2ccc(Cl)cc2)nc1CS(=O)CC(=O)NC1CCCCCC1 (stereo not given) was read as Pf growth 96h 9.3µM*, Pf growth 48h 14%, HCV inhibitor inconclusive, Sm TGR block 10µM*, HCMV inh -33 and SARS PLP yeast -4%.
`CC(C)c1ccc([C@@H]2O[C@H](CCc3ccccc3)CC3=C2C(=O)OC(C)(C)O3)cc1` gave HCMV inh 3.
CCOC(=O)c1c(C)n(C)c2cc(-c3ccc(F)cc3)c(O)cc12 was read as Pf growth 96h -22%, Pf growth 48h 7.4µM*, HCV inhibitor -13%, Sm TGR block -1%, HCMV inh -21 and SARS PLP yeast -11%.
O=C(N/N=C/c1ccoc1)c1cccc(OC(F)(F)C(F)F)c1 was read as HCV inhibitor 18% and HCMV inh 7.
Screening Cc1cc2ccccc2nc1SCC(=O)N1c2ccccc2CC1C (stereo not given) returned Pf growth 48h inconclusive, HCV inhibitor 1%, Sm TGR block 0%, HCMV inh -18 and SARS PLP yeast 6%.
For O=C(CSc1nnnn1C1CC1)N1CCN(Cc2ccccc2F)CC1 the results were Pf growth 96h -21%, Pf growth 48h -1%, HCV inhibitor 2%, Sm TGR block -2%, HCMV inh -69* and SARS PLP yeast -5%.
For CC[N+](C)(CC)CCC/C(=N/O)C(O)(c1ccccc1)c1ccccc1 the results were Pf growth 96h -23%, Pf growth 48h inconclusive, HCV inhibitor 10%, Sm TGR block 0%, HCMV inh -65* and SARS PLP yeast 1%.
Screening O=S(=O)(CCOc1ccccc1)c1nc2ccccc2[nH]1 returned Pf growth 96h inconclusive, Pf growth 48h -12%, HCV inhibitor -15%, Sm TGR block 13µM*, HCMV inh -69* and SARS PLP yeast -3%.
For CC1CN(S(=O)(=O)c2cccc(C(=O)NCC(c3cccs3)N3CCOCC3)c2)CC(C)O1 (stereo not given) the results were HCV inhibitor 22% and HCMV inh inconclusive.
Screening N#Cc1c(Cl)nsc1NN returned Pf growth 96h 265%, Pf growth 48h 1%, HCV inhibitor -4%, Sm TGR block -29%, HCMV inh -104* and SARS PLP yeast -14%.
`Cn1nc(C2CC2)cc1NC(=O)C1(C)CCN1C(=O)CCc1ccccc1` (stereo not given) gave HCMV inh -10.
C=CCN1C(=O)/C(=C/c2ccc3c(c2)CCCN3CCC)C(=O)NC1=S was read as Pf growth 96h 40%, Pf growth 48h 22%, HCV inhibitor -8%, Sm TGR block 8.9µM*, HCMV inh 121 and SARS PLP yeast -8%.
For CC(=O)N1CCC(C(=O)Nc2cc(S(=O)(=O)N3CCCCC3)ccc2C)CC1 the results were HCMV inh -2.
Screening Cc1[nH]c2ccccc2c1C(=O)C(C)OC(=O)c1ccc([N+](=O)[O-])o1 (stereo not given) returned Pf growth 96h inconclusive, Pf growth 48h 3.3µM*, HCV inhibitor inconclusive, Sm TGR block inconclusive, HCMV inh -6 and SARS PLP yeast -26%.
Screening COc1cccc(-c2cc(C(F)(F)F)nc(-n3cc(C)cn3)n2)c1 returned Pf growth 96h 0%, Pf growth 48h inconclusive, HCV inhibitor 10µM*, Sm TGR block 11%, HCMV inh -37 and SARS PLP yeast 0%.
Screening O=C(C1=C[C@H](c2coc3ccccc3c2=O)C[C@H](OCCCCO)O1)N1CCN(Cc2ccccc2)CC1 returned Pf growth 96h inconclusive, Pf growth 48h inconclusive, HCV inhibitor 13%, Sm TGR block inconclusive, HCMV inh inconclusive and SARS PLP yeast 0%.
For COc1ccc(-c2noc(CCCC(=O)Nc3cccc(Cl)c3C)n2)cc1 the results were Sm TGR block -1% and HCMV inh -77*.
Screening COc1ccc(C(CNC(=O)Cc2ccccc2)N2CCCCC2)cc1 (stereo not given) returned Pf growth 96h 2%, Pf growth 48h -10%, HCV inhibitor 15%, Sm TGR block 6%, HCMV inh -4 and SARS PLP yeast 1%.
Screening COc1cccc(-c2cc3c(Nc4ccc(OC)cc4C)nccc3n2C)c1 returned HCMV inh -2.
Cc1nc2ccccc2n1C1CCN(Cc2nnnn2CCc2ccccc2)CC1 was read as Pf growth 48h 13µM*, HCV inhibitor 1%, Sm TGR block 4%, HCMV inh -1 and SARS PLP yeast -1%.
Screening CC(C)(C)c1ccc(Oc2ccc(N)cn2)cc1 returned Pf growth 96h inconclusive, Pf growth 48h -20%, HCV inhibitor 4µM*, Sm TGR block 13µM*, HCMV inh -72* and SARS PLP yeast -1%.
`CC12CC(NC(=O)N1c1cccc(C(=O)N3CCN(c4ccccc4)CC3)c1)c1ccccc1O2` (stereo not given) gave Pf growth 96h inconclusive, Pf growth 48h 8.3µM*, HCV inhibitor -30%, Sm TGR block 0%, HCMV inh inconclusive and SARS PLP yeast -5%.
`Cc1cc(/C=N/Nc2ncnc(N)c2[N+](=O)[O-])c(C)n1-c1ccccc1` gave Pf growth 96h 0%, Pf growth 48h 27%, HCV inhibitor inconclusive, Sm TGR block 0%, HCMV inh -83* and SARS PLP yeast -1%.
For C=CCc1cc(Cl)ccc1OCCCNCCO the results were Pf growth 96h 66%, Pf growth 48h 9.3µM*, HCV inhibitor inconclusive, Sm TGR block -18%, HCMV inh inconclusive and SARS PLP yeast 1%.
For CC(=O)Oc1cccc(N2C(=O)c3cccc4c([N+](=O)[O-])ccc(c34)C2=O)c1 the results were Pf growth 96h -2%, Pf growth 48h 26%, HCV inhibitor inconclusive, Sm TGR block 1%, HCMV inh -94* and SARS PLP yeast -1%.

Compound activity deposited in PubChem BioAssay by National Center for Advancing Translational Sciences (NCATS).
